The results in this text go back to PubChem BioAssay (NCI).

The panel holds about 83,000 compounds, 20% with a hit somewhere; the sample as a whole holds those more often.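 Assay: single dose, 48 h. Readout: percent growth (0 = no net growth; negative = cell death). Active: <10.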 The source made the active and inactive calls.

The subject of the experiment is BT-549 breast. Put plainly: NCI-60 one-dose screen, 48 h (100 = growth as untreated, 0 = no growth, -100 = all killed). Conditions: 10 µM unless noted. As to the method:
Growth inhibition of the BT-549 human tumor cell line is measured as a screen for anti-cancer activity. Cells are grown in 96 well plates and exposed to the test compound for 48 hours. Compounds are tested at a single concentration, which is 10^-5 M for most compounds. The reported endpoint is percent growth (GI% or GIPRCNT), where numbers from 0 - 100% represent growth inhibition, and numbers from -100% - 0 represent cell death. For example, a value of 40 represents 60% growth inhibition. A value of 0 means no net growth occurred over the course of the experiment. A value of -40 indicates 40% of cells at the beginning of the experiment died by the end of the experiment. A value of -100 means all cells are dead at the end of the experiment.
NCI-60 Human Tumor Cell Lines Screen was performed using the standard one-dose NCI protocol, which is described in more detail at https://dtp.cancer.gov/discovery_development/nci-60/default.htm.
Compounds with GIPRCNT values below 10 were considered active. Activity score was based on GIPRCNT using the following formula: […]
Score is 0 for GIPRCNT values of 100 or above, 50 for GIPRCNT values of 0, and 100 for GIPRCNT values of -100.
Regarding `CC(C)C[C@H](NC(=O)[C@H](Cc1ccccc1)n1ccc(N2CCCCC2)cc1=O)B(O)O`, the growth is 31.3% (inactive).

Turning to `CCN(CC)P(=O)(N(CC)CC)N(CCCSC/C=C(\C)CC/C=C(\C)CCC=C(C)C)CCCN1CCN(C)CC1`, the growth was 102% (inactive).

`Cc1ccc2nc(SCn3nnc4ccccc4c3=O)[nH]c2c1`: the growth is 105% (inactive).

Take `NCCSC(c1ccccc1)(c1ccccc1)c1ccccc1`: the growth was 22.1% (inactive).

For the compound `CCN(Cc1ccccc1)c1ccc(SC#N)cc1`, the growth is 71.5% (inactive).

In the case of `COc1cc(C2C3=C(COC3=O)Nc3c2ccc2c3CCCC2)cc2c1OCO2` (stereo not given), the growth is 9.86% (active).

Regarding `COC1=CC(c2ccc[nH]2)=N/C1=C\c1[nH]c(C)c(C(=O)CCCCC(=O)Oc2ccc3c(c2)CCC2C3CC[C@]3(C)[C@@H](O)CC[C@@H]23)c1C` (stereo not given in full), the growth was 50.3% (inactive).

Take `CC[C@]1(O)C[C@@H]2CN(Cc3c([nH]c4ccccc34)[C@@](C(=O)OC)(c3cc4c(cc3OC)N(C)[C@H]3[C@@](O)(C(=O)OC)[C@H](OC(C)=O)[C@]5(CC)[C@@H]6C[C@@H]6CN6CC[C@]43[C@@H]65)C2)C1`: the growth was -23.1% (active).

`CC1Cc2c(N(C)C)ncnc2N(C)c2ccc(O)cc21` (stereo not given): the growth is 88.8% (inactive).

Regarding `Cc1ccnc2nc(C(=O)OCC(=O)Nc3ccc(-c4ccccc4)cc3)nn12`, the growth was 96.3% (inactive).

In the case of `COc1cc2nc(Cl)nc(NCCO)c2cc1OC`, the growth is 112% (inactive).

As for `COc1cc2nc(N3CCC[C@@H](NC4=CC(=O)c5ccccc5C4=O)C3)nc(N)c2cc1OC`, the growth is 118% (inactive).

With `O=C(CN1CCN(c2cc3c(cc2F)c(=O)c(C(=O)O)cn3C2CC2)CC1)Nc1ccc(C(=O)/C=C/c2ccccc2)cc1`, the growth is 9.61% (active).

For `Cc1cc(Nc2nc(-c3ccncc3)nc3ccccc23)n[nH]1`, the growth is 82.7% (inactive).

Turning to `O=C(O)C(Cc1ccccc1)N1C(=O)/C(=C/C(Cl)=C/c2ccc([N+](=O)[O-])cc2)SC1=S` (stereo not given), the growth was -28.1% (active).

As for `Cc1c(C(=O)NCc2ccccc2)[n+](=O)c2cc(F)ccc2n1[O-]`, the growth is 121% (inactive).

For the compound `COc1cc2c(cc1OC)C1(C)N(CC2)C(=O)OC1(C)C` (stereo not given), the growth was 115% (inactive).

Regarding `COc1cc(/C=C2\CCCC3=C2NC(C)=NC3c2cc(OC)c(OC)c(OC)c2)cc(OC)c1OC` (stereo not given), the growth was 2.96% (active).

`CCN(C(=O)c1cc2ncccc2[nH]1)[C@H]1CCC[C@@H](NCc2cccc(F)c2)C1`: the growth was 104% (inactive).

As to `C=C1C(=O)O[C@H]2[C@H]1CC/C(COC(=O)NCCc1ccc(OC)cc1)=C\CC[C@@]1(C)O[C@@H]21`, the growth is 8.9% (active).

As for `O=[N+]([O-])c1c(S(=O)(=O)O)cc2cc(S(=O)(=O)O)ccc2c1[N+](=O)[O-]`, the growth was 104% (inactive).

As for `COc1ccc(-c2nc3sccn3c2-c2ccnc(NCCCNS(=O)(=O)c3ccc4ccccc4c3)n2)cc1`, the growth was 65.3% (inactive).

For `CCNCc1ccncc1`, the growth was 114% (inactive).

As for `COc1ccc(/C=C2\Oc3cc(OCCN4CCCC4)ccc3C2=O)c(OC)c1`, the growth was 94.2% (inactive).

Take `COc1ccc(-c2nc(-c3nc4ccc(F)cc4[nH]3)cc3c2[nH]c2ccccc23)cc1`: the growth was 41.8% (inactive).

In the case of `Cc1oc2nc[nH]c(=O)c2c1C(=O)/C=C/c1ccc(Cl)cc1Cl`, the growth was 73.8% (inactive).

For the compound `COc1ccc(NC(=S)/N=c2\oc3c(OC)cccc3cc2-c2cc3ccccc3[nH]2)cc1`, the growth was 90.4% (inactive).

For `O=C(OCCCCOC(=O)n1cnc2ccccc21)n1cnc2ccccc21`, the growth was 104% (inactive).

In the case of `COc1ncc(-c2ccc3ncnc(Nc4cccc(Cl)c4)c3c2)cc1NS(=O)(=O)C1CC1`, the growth is 2.9% (active).

Take `COc1cc(NC(=O)CCl)ccc(=O)c1`: the growth was 58.9% (inactive).

As for `O=c1oc2cc(OS(=O)(=O)c3ccc(F)cc3)ccc2c2c1CCCCC2`, the growth is 73.6% (inactive).

As to `CCOC(=O)CC/C(C)=N\Nc1ccc([N+](=O)[O-])cc1`, the growth was 82.4% (inactive).

As to `COC12CC(=O)C(C(C)=O)=C(O)C1(C)c1c(O)c(C)c(O)c(C(C)=O)c1O2` (stereo not given), the growth is 78.7% (inactive).

`COc1ccc(/C=C/C(=O)c2ccc(NC(=O)CN3CCN(c4cc5c(cc4F)c(=O)c(C(=O)O)cn5C4CC4)CC3)cc2)cc1`: the growth was 92.6% (inactive).

In the case of `O=C(O)Cc1ccc2c(c1)Cc1cccnc1O2`, the growth is 101% (inactive).

Take `NC(=S)NN=C1CCCCC1`: the growth was 85.6% (inactive).

For `CCNc1nc(N2CC(=O)Nc3cc(OC)ccc32)c2ccccc2n1`, the growth was -22.2% (active).

For the compound `Nc1c(C(=O)Nc2ccccc2)sc2nc3c(cc12)CN(Cc1ccccc1)CC3`, the growth was 50.8% (inactive).

Turning to `COc1cccc(/C=C/C(=O)c2sc(Nc3ccc(O)cc3)nc2C)c1`, the growth is 14.6% (inactive).

As to `Clc1nc2ccccc2nc1CI`, the growth was 92% (inactive).
